Six1-Eya2 blk: Six1/Eya2 interaction inhibition; Q15475+O00167; AlphaScreen GST-Six1/His-Eya2 binding, biochemical; hits give low values; activity change, % (test concentration not listed); 0.56% of 360,000 active; in the data active means activity change below about -65%; inconclusive means mostly about -30% to -63%
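GST-Six1 + His-Eya2 (5X stock: 250/500 nM); Tris pH 8.0, 300 mM NaCl, 0.05% BSA, 0.02% Tween 20; GSH donor/Ni acceptor beads; 1 h 37 °C dark; AlphaScreen readout.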
p53 reactivation: restores transcriptional activity of mutant p53; H1299 p53-A138V BP100-luciferase reporter, luminescence, 24 h; Potency, µM (highest dose often 92.2 µM), hits mostly activators; 0.063% of 320,000 active; AID 504706; further: nearly all actives have a fitted effect of over 45% in size
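H1299 (p53-null), stable ts p53-A138V + BP100-Luc; 1000 cells/well, Opti-MEM/10% FBS; cpd 4 pt, 1:5; 24 h, 37 deg C, 5% CO2; detection reagent 10 min RT; luminescence.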
VP16 counter: counter-screen for ROR gamma inhibitors: Gal4-VP16 reporter; 3.5% of 310,000 active; Drosophila S2 Gal4-VP16 UAS-luciferase, luminescence, 20 h; Potency, µM (top dose mostly 53.6 µM), hits mostly inhibitors;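 further: Gal4-VP16 expression switched on by copper sulfate through the metallothionein promoter; nearly all actives have a fitted effect of over 50% in size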
CtBP-E1A inh: blocks the CtBP interaction with E1A; 0.49% of 340,000 active; activity change, % (concentration not given with the values); AlphaScreen GST-E1A/His-CtBP binding, 1536-well; hits give low values; AID 651724; in the data active means activity change below about -65%; inconclusive means mostly about -30% to -63%
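AlphaScreen with 125 nM GST-E1A and 125 nM His-CtBP (5X stocks) in Tris pH 8.0, 300 mM NaCl, BSA, Tween 20, TCEP. Compounds preincubated 2 h at 37 deg C, then glutathione donor/nickel acceptor beads added for 1 h at 37 deg C in dark.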
RORgamma inh: ROR gamma (mouse) transcription inhibition; P51450; Drosophila S2 Gal4-RORgamma UAS-luciferase reporter, 20 h; Potency, µM (series often up to 53.6 µM), hits mostly inhibitors; 5.4% of 310,000 active; further: nearly all actives have a fitted effect of over 60% in size
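ROR gamma transcriptional activity was tracked as Gal4-UAS luciferase output in stably transfected Drosophila Schneider cells, with compound added 1 hr before 700 uM copper sulfate induction and a 20 hr ambient-temperature incubation.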
A number is an active result; 0 = inactive; ? = inconclusive; - = no result given; [ ] = another dose, or the depositor's remark. Hits are enriched below; roughly 5.4% of the tested compounds scored in any of these assays. Unless noted, the call rests on the fitted dose curve; in most records, active means well fitted curve in the direction sought with a large enough effect; inconclusive means small, poorly fitted or top-dose-only effect, or another doubt; inactive means no such curve, though single readings can be large; an effect the other way counts as inactive or inconclusive.

SMILES	Six1-Eya2 blk	p53 reactivation	VP16 counter	CtBP-E1A inh	RORgamma inh
CCn1c2ccccc2c(=O)c2ccccc21	0	0	0	0	0
CCC(=O)N1CCc2cc(Br)cc(S(=O)(=O)N3CCCC(C(=O)NC(C)(C)C)C3)c21 (configuration not stated)	0	0	0	0	0
Nc1cc(Cl)ccc1C(=O)OCC(=O)N1CCCCCC1	0	0	-	0	-
Cc1cccc(NC(=S)N2CCN(c3cc(C)ccc3C)CC2)c1	0	0	5.6µM	0	4µM
COc1cc(/C=N/NC(=S)NCc2ccco2)cc(OC)c1OC	0	0	?	0	0
Cc1nc(SCC(=O)Nc2nc3ccccc3s2)c(C#N)c(C)c1C	0	0	?	0	0.35µM
O=C(NC(=S)N1CCN(Cc2ccc3c(c2)OCO3)CC1)c1cccc(Br)c1	?	0	0.631µM	0	0.562µM
O=C(Oc1ccccc1)c1cc(O)c(O)c(O)c1	0	-	-	0	-
CCCCCCCOC(=O)C[N+](C)(C)CCOC1CC2CCC1(C)C2(C)C (configuration not stated)	0	0	12.6µM	0	?
O=Nc1c(O)[nH]c2ccc(F)cc12	0	0	0	0	0
Cc1nn(C)c(Oc2ccccc2)c1CCNS(=O)(=O)c1ccc(Cl)cc1	0	0	0	0	0
O=C(NCc1ccccc1)C1CCCC1	-	?	0	-	0
O=C1c2ccccc2C(=O)C1c1ccc(Cl)cc1	0	0	0	0	0
CC(C)(C)OC(=O)NCCCCCNC(=O)c1[nH]cnc1C(=O)N[C@@H](Cc1ccccc1)C(=O)OC(C)(C)C	0	0	-	0	-
O=C(NC[C@H](O)c1ccccc1)c1ccccc1	-	-	0	-	0
COc1cc(/C=C2\NC(=S)N(C)C2=O)ccc1OCc1cccc(F)c1	0	0	?	-	?
N#C/C(=N\Nc1ccccc1)C(N)=S	0	0	?	0	12.6µM
CCN(CC)S(=O)(=O)c1ccc2[nH]cc(C(=O)NCCC3=CCCCC3)c(=O)c2c1	0	0	5.01µM	0	10µM
CC(C)OC(=O)c1cc2c(OC[C@@H](O)CNC(C)(C)C)cccc2[nH]1	-	-	0	-	0
CC(C)c1ccc(NC(=O)c2ccccc2NC(=O)C2CC=CCC2C(=O)O)cc1 (configuration not stated)	0	0	0	0	?
CC(C)NC(=S)N=Nc1c(O)[nH]c2ccc(C(C)C)cc12	0	0	4.5µM	-	5µM
CCOc1ccccc1CN1CCC(n2nccc2NC(=O)C2CCCC2)CC1	0	?	0	0	0
COC(=O)[C@@H]1C[C@H]1[C@@H](N)c1ccccc1	-	-	0	-	0
CC1=C(C(=O)N(C)C)CC(CC(=O)NC2CC2)C(=O)N1Cc1ccccc1 (configuration not stated)	0	-	-	0	-
CCn1c2ccccc2c2cc(NC(=O)C(C)Oc3ccc(OC)cc3)ccc21 (configuration not stated)	0	0	0	0	0
SMILES	Six1-Eya2 blk	p53 reactivation	VP16 counter	CtBP-E1A inh	RORgamma inh
Cc1ccc(-c2cn3c(=O)cc(C)[nH]c3n2)cc1	0	0	7.94µM	0	7.94µM
CCc1nc2c(OCc3cccc(Cl)c3)cccn2c1N(C)C(=O)Nc1ccccc1OC	0	-	-	0	-
Cc1ccc(C(NC(=O)C(C)C)c2cc([N+](=O)[O-])c3cccnc3c2O)cc1 (configuration not stated)	-88	?	?	-96	2.2µM
CCCCOC(=O)c1ccc(-c2ccc(/C=N/NC(=S)NCC)o2)cc1	0	0	2.5µM	0	0.35µM
C/C(=N\Nc1nc(-c2ccccc2O)nc2ccccc12)c1ccccc1	0	0	?	0	4.47µM
O=C(NC(=S)NCCc1ccccn1)c1ccccc1	0	0	0	0	13µM
O=C1C(Cl)=C(NCc2cccnc2)C(=O)c2ccccc21	0	0	?	?	10µM
Cc1ccccc1N=Cc1cccc(O)c1O	?	0	0	0	0
Nn1c(=S)[nH]c2sc3c(c2c1=O)CCCC3	0	-	-	0	-
CC(C)C(=O)NC(c1cccs1)c1cc([N+](=O)[O-])c2cccnc2c1O (configuration not stated)	-97	?	3.5µM	-91	3.2µM
CCOc1ccccc1NC(=O)CN(c1ccc(OC)cc1)S(=O)(=O)c1c(C)[nH]c(=O)[nH]c1=O	-84	0	0	-84	0
CCOc1ccc(CC(=O)NNC(=S)Nc2ccccc2)cc1Br	0	0	0	0	0
CC(C)(C)OC(=O)NCC12C=CC(O1)C1C(=O)N(Cc3ccccc3)C(=O)C12 (configuration not stated)	0	0	?	0	?
O=C(NC(=S)NCCN1CCOCC1)c1cccc(Cl)c1	0	0	?	0	11µM
CCOc1ccc(-c2nnc(-c3ccncc3)o2)cc1	0	0	?	0	13µM
CC1=C(CC/C(C)=N/NC(N)=S)C(C)(C)CCC1	0	0	2.82µM	0	1.78µM
Cc1ccc(C(=O)CSc2nc(C(C)C)nc3ccccc23)cc1	0	0	0	0	?
CCc1ccc(/C=N/n2c(COc3ccccc3)n[nH]c2=S)cc1	0	0	?	0	0.89µM
O=C(COC(=O)c1ccc([N+](=O)[O-])s1)NCc1ccccc1	0	0	0	0	11.2µM
C/C(=N\NC(=O)C1COc2ccccc2O1)c1cc2ccccc2o1 (configuration not stated)	0	0	0	0	0
Cc1cc(/C=N/Nc2nc(N)ncc2[N+](=O)[O-])c(C)n1-c1cccc(C(F)(F)F)c1	-	0	?	-	6.31µM
CCCCC(=O)NC(=S)Nc1cccc(NC(=O)c2ccco2)c1	0	0	16µM	0	?
COc1ccc(NC(=S)NCc2cccs2)cc1OC	0	0	0	-	13µM
Cc1cc(NC(=O)c2cc(C(C)(C)C)oc2C)no1	0	0	0	-	12.6µM
Cc1cc(C)c2[nH]c3nc(SCC(=O)O)nnc3c2c1	0	0	0	-	0
C=CCN(CC=C)c1ccc(N2C(=O)C3CCCCC3C2=O)cc1[N+](=O)[O-] (configuration not stated)	0	0	22.4µM	0	0
CCOc1ccc(/C(CCC(=O)O)=N/NC(=S)NC(C)C)cc1	0	0	?	0	11µM
CCc1cc(C(=O)N2CCN(C(=O)c3ccccc3)CC2)sc1C	0	0	-	0	-

Compound activity deposited in PubChem by National Center for Advancing Translational Sciences (NCATS).
